Measured values reported in PubChem BioAssay AID1159580 (chemical genetic matrix, 2015).
In all, about 5,500 compounds went through this assay and about 2,000 (36%) were called active. Inconclusive results (about 18%) are left out. No stated cut-off is given here; in the data, active means normalized growth mostly below about 0.91 (no sharp cut-off); inconclusive means no clear call, values can overlap the other calls; inactive means mostly above about 0.92. This is one part of the list.

Test: chemical genetic growth profiling, strain panel (AID 1159580);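 further: tested at 20 µM; growth read once vehicle control cultures reached saturation at 30 °C; 1 = growth at the plate median or of vehicle wells; lower values mean less growth of the strain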
Settings: S. cerevisiae deletion strains, growth OD
[1] = locus YAR019C, strain CDC15, hits give low values
[2] = locus YBL105C, strain PKC1, hits give low values
[3] = locus YBR135W, strain CKS1, hits give low values
[4] = locus YBR136W, strain MEC1, hits give low values
[5] = locus YBR160W, strain CDC28, hits give low values
[6] = locus YDL017W, strain CDC7, hits give low values
[7] = locus YDL028C, strain MPS1, hits give low values
[8] = locus YDL101C, strain DUN1, hits give low values
[9] = locus YDL108W, strain KIN28, hits give low values
[10] = locus YDL132W, strain cdc53, hits give low values
[11] = locus YDL214C, strain PRR2, hits give low values
[12] = locus YDR052C, strain DBF4, hits give low values
[13] = locus YDR054C, strain cdc34, hits give low values
[14] = locus YDR226W, strain ADK1, hits give low values
[15] = locus YDR477W, strain SNF1, hits give low values
[16] = locus YER123W, strain YCK3, hits give low values
[17] = locus YER133W, strain GLC7, hits give low values
[18] = locus YFL009W, strain cdc4, hits give low values
[19] = locus YFL029C, strain CAK1, hits give low values
[20] = locus YFR003C, strain YPI1, hits give low values
[21] = locus YFR019W, strain FAB1, hits give low values
[22] = locus YFR028C, strain CDC14, hits give low values
[23] = locus YGR040W, strain KSS1, hits give low values
[24] = locus YGR052W, strain FMP48, hits give low values
[25] = locus YGR092W, strain DBF2, hits give low values
[26] = locus YHR030C, strain SLT2, hits give low values
[27] = locus YHR079C, strain IRE1, hits give low values
[28] = locus YHR082C, strain KSP1, hits give low values
[29] = locus YHR205W, strain SCH9, hits give low values
[30] = locus YIL147C, strain SLN1, hits give low values
[31] = locus YJL095W, strain BCK1, hits give low values
[32] = locus YJL128C, strain PBS2, hits give low values
[33] = locus YJL157C, strain FAR1, hits give low values
[34] = locus YJR016C, strain ILV3, hits give low values
[35] = locus YJR066W, strain TOR1 (second series), hits give low values
[36] = locus YJR066W, strain TOR1, hits give low values
[37] = locus YKL048C, strain ELM1, hits give low values
[38] = locus YKL067W, strain YNK1, hits give low values
[39] = locus YKL101W, strain HSL1, hits give low values
[40] = locus YKL193C, strain SDS22, hits give low values
[41] = locus YKL203C, strain TOR2, hits give low values
[42] = locus YLR113W, strain HOG1, hits give low values
[43] = locus YLR133W, strain CKI1, hits give low values
[44] = locus YLR403W, strain SFP1, hits give low values
[45] = locus YML070W, strain DAK1, hits give low values
[46] = locus YMR001C, strain CDC5, hits give low values
[47] = locus YMR205C, strain PFK2 (second series), hits give low values
[48] = locus YMR277W, strain FCP1, hits give low values
[49] = locus YNL006W, strain LST8, hits give low values
[50] = locus YNL020C, strain ARK1, hits give low values
[51] = locus YNL161W, strain CBK1, hits give low values
[52] = locus YNL183C, strain NPR1, hits give low values
[53] = locus YNL207W, strain RIO2, hits give low values
[54] = locus YNL222W, strain SSU72, hits give low values
[55] = locus YNL307C, strain MCK1 (second series), hits give low values
[56] = locus YOL078W, strain AVO1, hits give low values
[57] = locus YOL136C, strain PFK27, hits give low values
[58] = locus YOR061W, strain CKA2, hits give low values
[59] = locus YOR119C, strain RIO1, hits give low values
[60] = locus YOR231W, strain MKK1, hits give low values
[61] = locus YOR329C, strain SCD5, hits give low values
[62] = locus YPL031C, strain PHO85, hits give low values
[63] = locus YPL153C, strain RAD53, hits give low values
[64] = locus YPL204W, strain HRR25, hits give low values
[65] = locus YPL209C, strain IPL1, hits give low values
[66] = locus YPL256C, strain CLN2, hits give low values
[67] = locus YPR025C, strain CCL1, hits give low values
[68] = locus YPR106W, strain ISR1, hits give low values
[69] = locus YPR111W, strain DBF20, hits give low values
[70] = strain NNK1, hits give low values
[71] = strain TSCII, hits give low values

SMILES: Oc1c(Cl)cc(Cl)cc1C=Nc1ccc(Sc2ccccc2)nc1Sc1ccccc1
- normalized growth [1]: 0.938 (inactive)
- normalized growth [2]: 0.958 (inactive)
- normalized growth [3]: 0.954 (inactive)
- normalized growth [4]: 0.954 (inactive)
- normalized growth [5]: 0.954 (inactive)
- normalized growth [6]: 0.956 (inactive)
- normalized growth [7]: 0.922 (inactive)
- normalized growth [8]: 0.97 (inactive)
- normalized growth [9]: 0.945 (inactive)
- normalized growth [10]: 0.95 (inactive)
- normalized growth [11]: 0.675 (active)
- normalized growth [12]: 0.968 (inactive)
- normalized growth [13]: 0.95 (inactive)
- normalized growth [14]: 0.956 (inactive)
- normalized growth [15]: 0.6 (active)
- normalized growth [16]: 0.7 (inactive)
- normalized growth [17]: 0.635 (active)
- normalized growth [18]: 0.945 (inactive)
- normalized growth [19]: 0.943 (inactive)
- normalized growth [20]: 0.955 (inactive)
- normalized growth [21]: 0.916 (inactive)
- normalized growth [22]: 0.942 (inactive)
- normalized growth [23]: 0.684 (active)
- normalized growth [24]: 0.616 (inactive)
- normalized growth [25]: 0.217 (active)
- normalized growth [26]: 0.322 (active)
- normalized growth [27]: 0.472 (active)
- normalized growth [28]: 0.599 (active)
- normalized growth [29]: 0.462 (active)
- normalized growth [30]: 0.939 (inactive)
- normalized growth [31]: 0.414 (active)
- normalized growth [32]: 0.913 (inactive)
- normalized growth [33]: 0.56 (active)
- normalized growth [34]: 0.961 (inactive)
- normalized growth [35]: 0.771 (inactive)
- normalized growth [36]: 0.482 (active)
- normalized growth [37]: 0.734 (active)
- normalized growth [38]: 0.584 (active)
- normalized growth [39]: 0.674 (active)
- normalized growth [40]: 0.945 (inactive)
- normalized growth [41]: 0.748 (inactive)
- normalized growth [42]: 0.667 (active)
- normalized growth [43]: 0.585 (active)
- normalized growth [44]: 0.49 (active)
- normalized growth [45]: 0.727 (inactive)
- normalized growth [46]: 0.943 (inactive)
- normalized growth [47]: 0.59 (active)
- normalized growth [48]: 0.929 (inactive)
- normalized growth [49]: 0.942 (inactive)
- normalized growth [50]: 0.566 (active)
- normalized growth [51]: 0.957 (inactive)
- normalized growth [52]: 0.606 (inactive)
- normalized growth [53]: 0.962 (inactive)
- normalized growth [54]: 0.938 (inactive)
- normalized growth [55]: 0.517 (active)
- normalized growth [56]: 0.955 (inactive)
- normalized growth [57]: 0.693 (inactive)
- normalized growth [58]: 0.392 (active)
- normalized growth [59]: 0.652 (active)
- normalized growth [60]: 0.509 (active)
- normalized growth [61]: 0.948 (inactive)
- normalized growth [62]: 0.598 (active)
- normalized growth [63]: 0.535 (active)
- normalized growth [64]: 0.577 (active)
- normalized growth [65]: 0.951 (inactive)
- normalized growth [66]: 0.619 (active)
- normalized growth [67]: 0.95 (inactive)
- normalized growth [68]: 0.956 (inactive)
- normalized growth [69]: 0.941 (inactive)
- normalized growth [70]: 0.965 (inactive)
- normalized growth [71]: 0.95 (inactive)

SMILES: Oc1c(Br)cc(Br)cc1C=Nc1ccccn1
- normalized growth [2]: 0.969 (inactive)
- normalized growth [3]: 0.965 (inactive)
- normalized growth [4]: 0.967 (inactive)
- normalized growth [5]: 0.965 (inactive)
- normalized growth [6]: 0.958 (inactive)
- normalized growth [7]: 0.96 (inactive)
- normalized growth [9]: 0.978 (inactive)
- normalized growth [11]: 0.221 (active)
- normalized growth [12]: 0.968 (inactive)
- normalized growth [14]: 0.989 (inactive)
- normalized growth [15]: 0.417 (active)
- normalized growth [16]: 0.119 (active)
- normalized growth [17]: 0.288 (active)
- normalized growth [20]: 0.952 (inactive)
- normalized growth [21]: 0.111 (active)
- normalized growth [22]: 0.984 (inactive)
- normalized growth [23]: 0.437 (active)
- normalized growth [24]: 0.179 (active)
- normalized growth [25]: 0.16 (active)
- normalized growth [26]: 0.133 (active)
- normalized growth [27]: 0.135 (active)
- normalized growth [28]: 0.161 (active)
- normalized growth [29]: 0.118 (active)
- normalized growth [30]: 0.965 (inactive)
- normalized growth [31]: 0.132 (active)
- normalized growth [32]: 0.937 (inactive)
- normalized growth [33]: 0.165 (active)
- normalized growth [34]: 0.974 (inactive)
- normalized growth [35]: 0.368 (active)
- normalized growth [36]: 0.141 (active)
- normalized growth [37]: 0.55 (active)
- normalized growth [38]: 0.213 (active)
- normalized growth [39]: 0.375 (active)
- normalized growth [41]: 0.348 (active)
- normalized growth [42]: 0.154 (active)
- normalized growth [43]: 0.165 (active)
- normalized growth [44]: 0.167 (active)
- normalized growth [45]: 0.113 (active)
- normalized growth [46]: 0.962 (inactive)
- normalized growth [47]: 0.211 (active)
- normalized growth [49]: 0.895 (active)
- normalized growth [50]: 0.14 (active)
- normalized growth [51]: 0.968 (inactive)
- normalized growth [52]: 0.146 (active)
- normalized growth [53]: 0.965 (inactive)
- normalized growth [54]: 0.96 (inactive)
- normalized growth [55]: 0.23 (active)
- normalized growth [57]: 0.116 (active)
- normalized growth [58]: 0.114 (active)
- normalized growth [59]: 0.341 (active)
- normalized growth [60]: 0.12 (active)
- normalized growth [61]: 0.963 (inactive)
- normalized growth [62]: 0.296 (active)
- normalized growth [63]: 0.23 (active)
- normalized growth [64]: 0.304 (active)
- normalized growth [65]: 0.967 (inactive)
- normalized growth [66]: 0.155 (active)
- normalized growth [67]: 0.968 (inactive)
- normalized growth [68]: 0.962 (inactive)
- normalized growth [69]: 0.953 (inactive)
- normalized growth [70]: 0.947 (inactive)

SMILES: Oc1c(Br)cc(Br)cc1/C=N\n1cnnc1
- normalized growth [1]: 0.938 (inactive)
- normalized growth [2]: 0.942 (inactive)
- normalized growth [3]: 0.943 (inactive)
- normalized growth [4]: 0.943 (inactive)
- normalized growth [5]: 0.958 (inactive)
- normalized growth [6]: 0.943 (inactive)
- normalized growth [7]: 0.941 (inactive)
- normalized growth [8]: 0.915 (inactive)
- normalized growth [9]: 0.945 (inactive)
- normalized growth [10]: 0.947 (inactive)
- normalized growth [11]: 0.588 (active)
- normalized growth [12]: 0.947 (inactive)
- normalized growth [13]: 0.933 (inactive)
- normalized growth [14]: 0.947 (inactive)
- normalized growth [15]: 0.308 (active)
- normalized growth [16]: 0.452 (active)
- normalized growth [17]: 0.483 (active)
- normalized growth [18]: 0.954 (inactive)
- normalized growth [19]: 0.949 (inactive)
- normalized growth [20]: 0.945 (inactive)
- normalized growth [21]: 0.791 (inactive)
- normalized growth [22]: 0.958 (inactive)
- normalized growth [23]: 0.391 (active)
- normalized growth [24]: 0.323 (active)
- normalized growth [25]: 0.116 (active)
- normalized growth [26]: 0.307 (active)
- normalized growth [27]: 0.246 (active)
- normalized growth [28]: 0.32 (active)
- normalized growth [29]: 0.0783 (active)
- normalized growth [30]: 0.907 (inactive)
- normalized growth [31]: 0.26 (active)
- normalized growth [33]: 0.412 (active)
- normalized growth [34]: 0.951 (inactive)
- normalized growth [35]: 0.728 (inactive)
- normalized growth [36]: 0.287 (active)
- normalized growth [37]: 0.289 (active)
- normalized growth [38]: 0.503 (active)
- normalized growth [39]: 0.225 (active)
- normalized growth [40]: 0.943 (inactive)
- normalized growth [41]: 0.244 (active)
- normalized growth [42]: 0.369 (active)
- normalized growth [43]: 0.305 (active)
- normalized growth [44]: 0.122 (active)
- normalized growth [45]: 0.606 (active)
- normalized growth [46]: 0.903 (inactive)
- normalized growth [47]: 0.355 (active)
- normalized growth [48]: 0.931 (inactive)
- normalized growth [49]: 0.927 (inactive)
- normalized growth [50]: 0.259 (active)
- normalized growth [51]: 0.944 (inactive)
- normalized growth [52]: 0.354 (active)
- normalized growth [53]: 0.942 (inactive)
- normalized growth [54]: 0.944 (inactive)
- normalized growth [55]: 0.138 (active)
- normalized growth [56]: 0.926 (inactive)
- normalized growth [57]: 0.517 (active)
- normalized growth [58]: 0.15 (active)
- normalized growth [59]: 0.237 (active)
- normalized growth [60]: 0.316 (active)
- normalized growth [61]: 0.934 (inactive)
- normalized growth [62]: 0.303 (active)
- normalized growth [63]: 0.416 (active)
- normalized growth [64]: 0.348 (active)
- normalized growth [65]: 0.95 (inactive)
- normalized growth [66]: 0.462 (active)
- normalized growth [67]: 0.946 (inactive)
- normalized growth [68]: 0.918 (inactive)
- normalized growth [69]: 0.918 (inactive)
- normalized growth [70]: 0.289 (active)
- normalized growth [71]: 0.938 (inactive)
